Measured values taken from PubChem BioAssay (NCI).
Compounds without any hit were thinned out: in the full panel of roughly 83,000, 20% have a hit.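 48-hour exposure, single concentration, 96-well plates; percent growth endpoint where 0 means no net growth. Active: below 10.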 Values without a mark were called inactive.

The compounds below were run on M14 melanoma (assay: NCI-60 one-dose screen, 48 h (100 = growth as untreated, 0 = no growth, -100 = all killed)). Details: 10 µM.
Protocol: Growth inhibition of the M14 human tumor cell line is measured as a screen for anti-cancer activity. Cells are grown in 96 well plates and exposed to the test compound for 48 hours. Compounds are tested at a single concentration, which is 10^-5 M for most compounds. The reported endpoint is percent growth (GI% or GIPRCNT), where numbers from 0 - 100% represent growth inhibition, and numbers from -100% - 0 represent cell death. For example, a value of 40 represents 60% growth inhibition. A value of 0 means no net growth occurred over the course of the experiment. A value of -40 indicates 40% of cells at the beginning of the experiment died by the end of the experiment. A value of -100 means all cells are dead at the end of the experiment.
NCI-60 Human Tumor Cell Lines Screen was performed using the standard one-dose NCI protocol, which is described in more detail at https://dtp.cancer.gov/discovery_development/nci-60/default.htm.
Compounds with GIPRCNT values below 10 were considered active. Activity score was based on GIPRCNT using the following formula: […]
Score is 0 for GIPRCNT values of 100 or above, 50 for GIPRCNT values of 0, and 100 for GIPRCNT values of -100.

Row | Structure (SMILES) | growth [%]
1 | COCCOCCCl | 101
2 | O=C1C=CC2=C3c4cc(O)c(O)cc4CC3(O)COC2=C1O (stereo not given) | 102
3 | CCS(=O)(=O)c1cc(=O)[nH]c(=O)[nH]1 | 87.1
4 | NC(=S)N/N=C/c1ccc(N)cc1 | 98.4
5 | O=c1[nH]c(O)c(/C=C2/C=Nc3ccccc32)[nH]1 | 99.4
6 | Cc1cc(C)cc(NCCC#N)c1 | 117
7 | Cc1cc2nc(CO)[nH]c2cc1C | 107
8 | CCCCOC(OCCCC)c1ccccc1 | 113
9 | OCCN(CCO)C(=S)S | 108
10 | Nc1ccc(NC(=O)c2cccc(N)c2)cc1 | 104
11 | c1ccc2c(c1)Sc1ccccc1S2 | 103
12 | Cc1nc2ccccc2c(C(=O)O)c1O | 90.3
13 | O=C1c2ccccc2C(=O)N1OCc1ccccc1 | 108
14 | CCOC(=O)/C(C#N)=C/c1cccc(C)c1 | 97.4
15 | CCOC(=O)Nc1cc2c(c(N)n1)N=C(c1ccccc1)CO2 | 15.4
16 | CC1CCCCN1C(=S)Nc1ccc(S(=O)(=O)N2CCCCC2)cc1 (stereo not given) | 89.2
17 | CC(=O)C1CCCCC1 | 106
18 | Cc1cccc(CO)c1 | 108
19 | COc1ccccc1NC(=O)c1cc2cc(Br)ccc2cc1O | 19.6
20 | COC(=O)c1ccc(C(C)C)cc1 | 88.6

Row | Structure (SMILES) | growth [%]
21 | O=C(c1ccc(O)cc1)c1ccc(O)cc1 | 98.7
22 | Cc1ccc(O)c(C(=O)c2ccccc2)c1 | 95.8
23 | O=C(O)C(Cc1ccccc1)C(=O)O | 104
24 | O=C(NCc1ccco1)Nc1c(Cl)cc(Cl)cc1Cl | 99.3
25 | FC(F)(F)c1ccc2c(c1)N(CCCN1CCN(C3CC3)CC1)c1ccccc1S2 | 34.3
26 | O=[N+]([O-])c1ccc(-c2ncc(-c3ccc(Br)cc3)o2)cc1 | 109
27 | c1ccc(/C(=N\N=C(/c2ccccc2)c2cccs2)c2cccs2)cc1 | 101
28 | CCCCNC(=O)C(=O)NCCCC | 104
29 | COc1cc(-c2ccc(NC(=O)NC3CC3)c(OC)c2)ccc1NC(=O)NC1CC1 | 75.7
30 | NC(=O)NC(=O)c1ccc(Cl)cc1 | 96.1
31 | Nc1ccc(CC(=O)O)c(N)c1 | 100
32 | CC(C)CCOC(=O)c1ccccc1 | 100
33 | CCCCCCCCO | 105
34 | COc1cc(OC)c2ccc(=O)oc2c1 | 115
35 | Cc1cc2nc(CC(=O)c3ccccc3)c(=O)[nH]c2cc1C | 87.2
36 | CCc1nn(Cc2ccccc2)c2nc(C)c(CCc3ccccc3)c(Cl)c12 | 100
37 | CC(=O)c1ccc2c(ccc3ccccc32)c1 | 89.1
38 | O=C(Nc1cccc(NC(=O)Nc2cc(C(F)(F)F)ccc2Cl)c1)Nc1cc(C(F)(F)F)ccc1Cl | 21.6
39 | COc1ccc(-c2cc(-c3cc(-c4ccc(OC)cc4)nc(N)n3)nc(N)n2)cc1 | 104
40 | CC1(C)S(=O)(=O)OCCOS1(=O)=O | 100
